Screens (PubChem BioAssay)
SmPrx2 inh = blocks S. mansoni peroxiredoxin 2 enzymatic activity. S. mansoni Prx2 activity coupled to TGR/GSH (TGR is thioredoxin glutathione reductase), NADPH fluorescence loss, qHTS. Potency, µM. 0.07% of 65,000 active. AID 448
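Activity is read as the drop in NADPH fluorescence (365/450 nm), recorded every 30 sec for 8 min after H2O2 addition. Prx2 is coupled to TGR-driven NADPH oxidation through glutathione, in phosphate buffer pH 7.4.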
LT uptake inh = inhibitors of anthrax lethal toxin internalization | Potency, µM (titrated, usually from 40 µM), usual class: inhibitors | 0.67% of 70,000 active | Cells, anthrax lethal toxin internalization, FRET ratio (460/530) | AID 912; also: nearly all actives have a fitted effect of over 50% in size
AmpC inh no det = AmpC beta-lactamase inhibition, detergent-free assay; AmpC nitrocefin hydrolysis, absorbance 480 nm, no detergent; Potency, µM (titrated, usually from 28.7 µM); 1.8% of 71,000 active
Target sequence (P00811 whole entry, looked up): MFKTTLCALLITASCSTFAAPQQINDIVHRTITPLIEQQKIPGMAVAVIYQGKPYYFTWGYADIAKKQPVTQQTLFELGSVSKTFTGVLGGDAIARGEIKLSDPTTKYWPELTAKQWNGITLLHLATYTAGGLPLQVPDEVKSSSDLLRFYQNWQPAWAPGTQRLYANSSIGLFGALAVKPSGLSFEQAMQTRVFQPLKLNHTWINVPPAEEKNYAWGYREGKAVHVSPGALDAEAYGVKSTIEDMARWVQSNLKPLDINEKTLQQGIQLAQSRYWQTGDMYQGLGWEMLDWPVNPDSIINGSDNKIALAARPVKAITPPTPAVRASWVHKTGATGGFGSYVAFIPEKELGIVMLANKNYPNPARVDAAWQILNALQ
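Enzyme, pH 7.0 phosphate. Compound titrations were pre-incubated with AmpC for 15 min at room temperature before nitrocefin (stock 800 uM) addition; product formation was recorded at 480 nm every 20 s for 4 min.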
AmpC det inh = AmpC beta-lactamase inhibition, detergent assay; P00811; 0.09% of 71,000 active; AID 584; purified AmpC, nitrocefin hydrolysis with detergent; Potency, µM (top dose mostly 28.7 µM); active = well fitted curve in the direction sought with a large enough effect; inconclusive = small, poorly fitted or top-dose-only effect
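E. coli AmpC (5.3 nM) in 20 mM phosphate pH 7.0 with 0.01% Triton X-100, preincubated 15 min RT with compound; nitrocefin (2 uL of 800 uM stock) hydrolysis followed by 480 nm absorbance every 20 s over 4 min.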
A number is an active result; - = inactive; ? = inconclusive; . = not tested or not shown; [ ] = remark or other dose. A selection: hits, their analogues and other compounds. The true share with any hit is near 2.6%. Unless noted, calls follow the shape of the full dose curve.

SMILES	SmPrx2 inh	LT uptake inh	AmpC inh no det	AmpC det inh
Cc1ccccc1C1CC(c2ccc(Br)cc2)Nc2nc(N)nn21 (stereo unspecified)	-	-	-	-
CCCCCCCN	.	-	-	-
CCOc1ccc(-c2nnc(SCC(=O)N3CCN(c4ccccc4)CC3)o2)cc1	-	-	-	-
CCn1c(=O)c2ccccc2n2c(SCC(=O)NCc3cccs3)nnc12	-	-	-	-
Cc1ccc(NC(=O)CSc2nnc(Cn3c(=O)sc4ccccc43)n2C)cc1	-	-	-	-
CSc1ncnc2nc[nH]c12	-	-	-	-
O=C(/C=C/N1CCOCC1)c1ccc(-c2ccccc2)cc1	.	?	12.6µM	-
CN(CCO)Cc1ncccc1O	-	-[8 µM]	-[5.75 µM]	-[5.75 µM]
COC(=O)c1ccc(C)c(NC(=O)C2COc3ccccc3O2)c1 (stereo unspecified)	-	.	-	-
